Records with an inconclusive call do not appear. Calls of active or inactive are those of the source. Rule for the calls, unless noted: active = hit-call score of the fitted dose curve at least 0.9, where 1 is the maximum; inconclusive = response in the unintended direction; inactive = score below 0.9.
Key:
[1] = ATG_TCF_b_cat_CIS: Attagene CIS-FACTORIAL HepG2 Assay for human T-Cell-Factor with beta-catenin (TCF/b-cat) (AID 2282965; active = hit-call score of the fitted dose curve at least 0.9, where 1 is the maximum; inactive = score below 0.9); settings: HepG2 TCF/beta-catenin cis-reporter transcription, actives raise or lower the signal
In short: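 HepG2 cells transiently transfected with cis-promoter-driven multiplexed reporter units; reporter mRNA measured 24 h after dosing by RT-PCR, FAM labelling, HpaI digestion and capillary electrophoresis. Bidirectional fitting relative to DMSO baseline.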

[2] = ATG_TAL_CIS: Attagene CIS-FACTORIAL HepG2 Assay for human TAL Basal Promoter (AID 2282966; active = hit-call score of the fitted dose curve at least 0.9, where 1 is the maximum; inactive = score below 0.9;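 note: background control endpoint measuring basal TAL promoter reporter mRNA not a specific factor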); settings: HepG2 Attagene cis-factorial TAL promoter reporter; actives raise or lower the signal
In short: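 Steps: transfect HepG2 with multiple reporter transcription units; dose 24 h; isolate RNA, reverse-transcribe, PCR-amplify, label with 6-FAM, digest with HpaI; resolve by capillary electrophoresis. Bidirectional fitting against DMSO baseline.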

[3] = ATG_TGFb_CIS: Attagene CIS-FACTORIAL HepG2 Assay for human Transforming Growth Factor (TGF) (AID 2282967; active = hit-call score of the fitted dose curve at least 0.9, where 1 is the maximum; inactive = score below 0.9); settings: HepG2 Attagene CIS TGFb reporter, mRNA transcription; actives raise or lower the signal
In short: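 Readout: fluorescently labeled reporter cDNA fragments resolved by capillary electrophoresis after RT-PCR. Transfected HepG2 cells dosed for 24 h; endogenous TF activity at TGFB1-linked cis element; gain or loss fitted relative to DMSO.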

[4] = ATG_VDRE_CIS: Attagene CIS-FACTORIAL HepG2 Assay for human Vitamin D Receptor Element (VDRE) (AID 2282968; active = hit-call score of the fitted dose curve at least 0.9, where 1 is the maximum; inactive = score below 0.9); settings: HepG2 VDRE cis-reporter transcription, actives raise or lower the signal
In short: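 Cell-based multiplexed reporter format in human liver HepG2 cells, 24 h post-dose. Fluorescence from capillary electrophoresis of reporter cDNA gives the signal, with DMSO as negative control and baseline.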

[5] = target: X-box-binding protein 1 (Homo sapiens) (UniProt P17861); assay: ATG_Xbp1_CIS: Attagene CIS-FACTORIAL HepG2 Assay for human X-box Binding Protein 1 (XBP1) (AID 2282972; active = hit-call score of the fitted dose curve at least 0.9, where 1 is the maximum; inactive = score below 0.9); settings: HepG2 XBP1 cis-element reporter, Attagene multiplex; actives raise or lower the signal
Sequence of X-box-binding protein 1 (Homo sapiens) (P17861 whole entry, looked up): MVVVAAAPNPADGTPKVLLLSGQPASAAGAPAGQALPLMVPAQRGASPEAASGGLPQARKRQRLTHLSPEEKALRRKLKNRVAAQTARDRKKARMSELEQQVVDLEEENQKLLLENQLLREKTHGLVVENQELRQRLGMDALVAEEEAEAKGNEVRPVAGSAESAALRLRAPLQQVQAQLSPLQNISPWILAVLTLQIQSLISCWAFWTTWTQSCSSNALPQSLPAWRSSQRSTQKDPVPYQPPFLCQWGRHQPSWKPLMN
In short: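 After a 24-hour chemical exposure of HepG2 cells carrying cis-regulated reporters, reporter mRNA levels are assessed. Quantification uses RT-PCR, 6-FAM labelling and capillary electrophoresis. Gain- or loss-of-signal is fitted against DMSO.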

[6] = ATG_M_19_TRANS: Attagene TRANS-FACTORIAL HepG2 Assay for M19 Transcription Factor (Internal Marker) (AID 2282974); settings: HepG2 Attagene TRANS-FACTORIAL M19 internal marker reporter
In short: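 Fluorescence of 6-FAM-labelled reporter cDNA fragments, separated by capillary electrophoresis, served as the readout. These derived from HepG2 cells carrying transfected GAL4-UAS reporter units after 24 h dosing, with DMSO as negative control.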

[7] = ATG_GAL4_TRANS: Attagene TRANS-FACTORIAL HepG2 Assay for GAL4 (Internal Marker) (AID 2282976); settings: HepG2 Attagene TRANS GAL4 internal marker reporter
In short: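 Liver HepG2 line bearing multiplexed GAL4-UAS reporter constructs; 24 h chemical treatment. Transcripts were quantified as fluorescent fragments on capillary electrophoresis after RT-PCR and HpaI cut, with activity fitted upward from DMSO.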

[8] = target: Bile acid receptor (Homo sapiens) (UniProt Q96RI1); assay: ATG_FXR_TRANS: Attagene TRANS-FACTORIAL HepG2 Assay for Farnesoid X Receptor (FXR) (AID 2282979); settings: HepG2 Attagene TRANS FXR-GAL4 reporter transcription;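 note: hits raise reporter mRNA above DMSO so AC50 marks FXR activation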
Sequence of Bile acid receptor (Homo sapiens) (Q96RI1 whole entry, looked up, the tested form may be a part): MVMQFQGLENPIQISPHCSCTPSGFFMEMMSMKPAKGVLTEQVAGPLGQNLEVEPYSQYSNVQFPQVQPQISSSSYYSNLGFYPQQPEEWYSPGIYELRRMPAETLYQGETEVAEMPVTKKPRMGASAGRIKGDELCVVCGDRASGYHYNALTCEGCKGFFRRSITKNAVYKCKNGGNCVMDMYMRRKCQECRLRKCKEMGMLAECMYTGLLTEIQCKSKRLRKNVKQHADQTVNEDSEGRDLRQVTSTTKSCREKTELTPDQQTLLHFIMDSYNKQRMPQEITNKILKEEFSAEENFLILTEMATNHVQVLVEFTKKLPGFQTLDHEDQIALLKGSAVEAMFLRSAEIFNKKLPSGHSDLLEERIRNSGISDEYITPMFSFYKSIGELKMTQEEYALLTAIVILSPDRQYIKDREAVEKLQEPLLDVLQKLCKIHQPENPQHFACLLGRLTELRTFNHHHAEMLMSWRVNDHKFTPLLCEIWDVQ
In short: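 After 24 h chemical treatment of transfected HepG2 cells, GAL4-UAS reporter transcripts driven by an exogenous FXR-GAL4 fusion were measured by RT-PCR and capillary electrophoresis. Increases over DMSO were fitted.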

[9] = target: Oxysterols receptor LXR-alpha (Homo sapiens) (UniProt Q13133); assay: ATG_LXRa_TRANS: Attagene TRANS-FACTORIAL HepG2 Assay for human Liver X Receptor alpha (LXRa) (AID 2282980); settings: HepG2 Attagene TRANS reporter, LXRa transactivation
Sequence of Oxysterols receptor LXR-alpha (Homo sapiens) (Q13133 whole entry, looked up, the tested form may be a part): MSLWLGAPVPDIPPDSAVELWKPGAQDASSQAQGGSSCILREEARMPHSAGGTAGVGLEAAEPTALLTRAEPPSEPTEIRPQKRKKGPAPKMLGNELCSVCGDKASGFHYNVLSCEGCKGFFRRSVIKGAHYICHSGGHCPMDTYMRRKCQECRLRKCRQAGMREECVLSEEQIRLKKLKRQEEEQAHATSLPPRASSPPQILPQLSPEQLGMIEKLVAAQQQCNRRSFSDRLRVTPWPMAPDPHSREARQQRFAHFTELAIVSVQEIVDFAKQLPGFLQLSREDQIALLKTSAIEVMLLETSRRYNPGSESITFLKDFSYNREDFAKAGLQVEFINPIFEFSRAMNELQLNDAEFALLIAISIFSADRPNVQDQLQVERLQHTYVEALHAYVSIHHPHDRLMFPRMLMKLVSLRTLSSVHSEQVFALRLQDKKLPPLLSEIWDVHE
In short: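 In this multiplexed TRANS system, compounds act on HepG2 cells carrying GAL4-UAS reporter units and a receptor-GAL4 fusion for 24 h. Induced reporter RNA is amplified, fluorescently labelled and sized by capillary electrophoresis, with DMSO as baseline.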

[10] = target: Steroid hormone receptor ERR1 (Homo sapiens) (UniProt P11474); assay: ATG_ERRa_TRANS: Attagene TRANS-FACTORIAL HepG2 Assay for human Estrogen-Related Receptor alpha (ERRa) (AID 2282971); settings: HepG2 Attagene TRANS reporter, ERRa transactivation
Sequence of Steroid hormone receptor ERR1 (Homo sapiens) (P11474 whole entry, looked up, the tested form may be a part): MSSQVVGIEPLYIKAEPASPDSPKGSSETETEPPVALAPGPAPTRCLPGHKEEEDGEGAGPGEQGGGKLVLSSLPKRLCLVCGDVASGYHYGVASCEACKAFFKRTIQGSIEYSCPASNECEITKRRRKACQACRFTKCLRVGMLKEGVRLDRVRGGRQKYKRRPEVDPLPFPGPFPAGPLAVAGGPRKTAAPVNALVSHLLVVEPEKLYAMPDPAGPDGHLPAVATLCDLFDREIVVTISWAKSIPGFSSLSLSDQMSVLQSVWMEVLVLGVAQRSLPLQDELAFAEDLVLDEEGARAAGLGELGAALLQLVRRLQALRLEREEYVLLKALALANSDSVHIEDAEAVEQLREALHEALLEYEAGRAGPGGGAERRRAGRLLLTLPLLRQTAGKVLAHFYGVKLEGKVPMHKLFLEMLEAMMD
In short: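 Signal gain relative to DMSO for an ERRa-Gal4 chimeric receptor, read as reporter mRNA by RT-PCR/capillary electrophoresis. Human HepG2 liver cells, transient multiplex reporter transfection, 24 h chemical exposure.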

[11] = target: Glucocorticoid receptor (Homo sapiens) (UniProt P04150); assay: ATG_GR_TRANS: Attagene TRANS-FACTORIAL HepG2 Assay for human Glucocorticoid Receptor (GR) (AID 2282978); settings: HepG2 Attagene TRANS GR reporter, mRNA transcription;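 note: activators score as hits since higher reporter transcript over DMSO is fitted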
Sequence of Glucocorticoid receptor (Homo sapiens) (P04150 whole entry, looked up, the tested form may be a part): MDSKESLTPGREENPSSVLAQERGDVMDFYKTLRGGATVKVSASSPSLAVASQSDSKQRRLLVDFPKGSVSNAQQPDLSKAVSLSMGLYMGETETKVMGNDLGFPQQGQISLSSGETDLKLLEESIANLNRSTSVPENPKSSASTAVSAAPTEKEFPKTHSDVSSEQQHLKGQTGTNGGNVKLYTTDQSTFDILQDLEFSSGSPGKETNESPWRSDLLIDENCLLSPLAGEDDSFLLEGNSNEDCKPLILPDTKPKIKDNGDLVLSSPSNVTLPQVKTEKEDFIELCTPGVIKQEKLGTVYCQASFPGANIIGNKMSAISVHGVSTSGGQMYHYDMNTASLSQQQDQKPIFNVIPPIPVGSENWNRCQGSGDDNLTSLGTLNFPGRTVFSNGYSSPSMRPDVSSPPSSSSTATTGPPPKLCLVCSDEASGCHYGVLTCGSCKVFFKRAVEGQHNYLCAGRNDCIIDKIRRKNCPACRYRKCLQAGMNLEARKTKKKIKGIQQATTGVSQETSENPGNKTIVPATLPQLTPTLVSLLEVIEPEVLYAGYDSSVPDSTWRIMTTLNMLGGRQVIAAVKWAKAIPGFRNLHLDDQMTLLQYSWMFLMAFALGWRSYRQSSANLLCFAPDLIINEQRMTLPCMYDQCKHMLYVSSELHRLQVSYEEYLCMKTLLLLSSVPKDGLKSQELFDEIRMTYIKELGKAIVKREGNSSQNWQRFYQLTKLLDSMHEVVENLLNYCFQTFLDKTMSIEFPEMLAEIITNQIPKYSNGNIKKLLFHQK
In short: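 Fluorescent capillary-electrophoresis quantitation of reporter mRNA is the readout, taken 24 h after dosing human HepG2 cells carrying transiently transfected GAL4-UAS reporter units activated by chimeric NR-GAL4 fusions; activity scored as induction over DMSO.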

[12] = target: Hepatocyte nuclear factor 4-alpha (Homo sapiens) (UniProt P41235); assay: ATG_HNF4a_TRANS: Attagene TRANS-FACTORIAL HepG2 Assay for human Hepatocyte Nuclear Factor 4 alpha (HNF4a) (AID 2282982); settings: HepG2 HNF4a transactivation reporter, mRNA readout
Sequence of Hepatocyte nuclear factor 4-alpha (Homo sapiens) (P41235 whole entry, looked up, the tested form may be a part): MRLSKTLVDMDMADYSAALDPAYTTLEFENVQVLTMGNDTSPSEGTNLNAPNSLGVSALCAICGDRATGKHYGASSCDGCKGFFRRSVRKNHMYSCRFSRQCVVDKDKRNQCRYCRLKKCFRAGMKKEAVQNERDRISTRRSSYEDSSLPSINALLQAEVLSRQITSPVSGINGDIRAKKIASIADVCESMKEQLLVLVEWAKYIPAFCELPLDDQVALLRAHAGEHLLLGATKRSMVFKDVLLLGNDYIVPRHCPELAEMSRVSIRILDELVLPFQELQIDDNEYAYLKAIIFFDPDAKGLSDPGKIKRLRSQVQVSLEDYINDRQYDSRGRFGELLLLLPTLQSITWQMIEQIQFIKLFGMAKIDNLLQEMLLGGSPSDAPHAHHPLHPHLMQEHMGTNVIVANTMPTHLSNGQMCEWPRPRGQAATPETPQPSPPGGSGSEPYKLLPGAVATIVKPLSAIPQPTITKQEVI
In short: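 Gain-of-signal mRNA induction, relative to DMSO vehicle, was read after 24 h compound treatment of HepG2 cells bearing transfected GAL4-UAS reporters. Detection used RT-PCR, 6-FAM primer extension and capillary electrophoresis.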

[13] = target: Transcriptional activator Myb (Homo sapiens) (UniProt P10242); assay: ATG_Myb_CIS: Attagene CIS-FACTORIAL HepG2 Assay for human Myeloblastosis (Myb) Proto-Oncogene Transcription Factor (AID 2282986; active = hit-call score of the fitted dose curve at least 0.9, where 1 is the maximum; inactive = score below 0.9); settings: HepG2 Attagene CIS-FACTORIAL Myb reporter transcription; actives raise or lower the signal
Sequence of Transcriptional activator Myb (Homo sapiens) (P10242 whole entry, looked up): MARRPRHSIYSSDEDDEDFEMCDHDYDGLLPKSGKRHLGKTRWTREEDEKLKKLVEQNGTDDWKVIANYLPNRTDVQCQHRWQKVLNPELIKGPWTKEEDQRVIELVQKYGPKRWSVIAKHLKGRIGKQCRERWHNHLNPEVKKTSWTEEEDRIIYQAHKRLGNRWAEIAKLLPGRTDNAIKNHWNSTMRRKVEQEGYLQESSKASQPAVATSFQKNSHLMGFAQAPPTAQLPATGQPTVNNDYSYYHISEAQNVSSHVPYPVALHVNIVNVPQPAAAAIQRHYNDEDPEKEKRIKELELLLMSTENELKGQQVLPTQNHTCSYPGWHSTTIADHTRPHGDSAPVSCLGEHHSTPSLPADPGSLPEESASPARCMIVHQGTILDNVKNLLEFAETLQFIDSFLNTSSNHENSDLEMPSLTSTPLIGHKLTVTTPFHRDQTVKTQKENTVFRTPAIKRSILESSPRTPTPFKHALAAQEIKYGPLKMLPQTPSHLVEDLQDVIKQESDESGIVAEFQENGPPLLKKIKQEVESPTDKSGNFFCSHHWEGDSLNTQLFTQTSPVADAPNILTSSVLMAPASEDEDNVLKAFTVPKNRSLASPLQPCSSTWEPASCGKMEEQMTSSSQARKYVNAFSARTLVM
In short: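 Reporter transcript levels, quantified by fluorescent RT-PCR and capillary electrophoresis, serve as the read-out. Transfected HepG2 cells carrying cis-promoter reporter units are dosed for 24 hours, and curves are fitted bidirectionally against DMSO controls.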

[14] = target: Estrogen receptor (Homo sapiens) (UniProt P03372); assay: ATG_ERa_TRANS: Attagene TRANS-FACTORIAL HepG2 Assay for human Estrogen Receptor alpha (ERa) (AID 2282970); settings: HepG2 Attagene TRANS ERa GAL4 reporter, mRNA
Sequence of Estrogen receptor (Homo sapiens) (P03372 whole entry, looked up, the tested form may be a part): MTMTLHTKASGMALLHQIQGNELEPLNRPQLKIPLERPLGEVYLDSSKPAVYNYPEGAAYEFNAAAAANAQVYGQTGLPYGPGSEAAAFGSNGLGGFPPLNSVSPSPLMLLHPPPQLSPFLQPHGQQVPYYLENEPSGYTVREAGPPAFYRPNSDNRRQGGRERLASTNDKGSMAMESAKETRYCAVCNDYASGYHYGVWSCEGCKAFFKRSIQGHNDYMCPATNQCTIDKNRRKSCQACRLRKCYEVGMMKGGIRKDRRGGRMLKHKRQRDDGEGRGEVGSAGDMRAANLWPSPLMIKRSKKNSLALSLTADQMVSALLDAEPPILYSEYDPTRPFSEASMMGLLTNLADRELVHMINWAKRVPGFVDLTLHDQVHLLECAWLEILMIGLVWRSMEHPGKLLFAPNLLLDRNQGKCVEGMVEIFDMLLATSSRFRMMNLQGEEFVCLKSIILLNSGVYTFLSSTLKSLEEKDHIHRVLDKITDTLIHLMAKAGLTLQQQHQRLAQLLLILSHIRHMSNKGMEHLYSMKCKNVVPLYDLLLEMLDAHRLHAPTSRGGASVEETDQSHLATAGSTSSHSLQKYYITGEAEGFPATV
In short: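 Multiplexed cell-based reporter format in HepG2: chimeric ERa-Gal4 protein drives GAL4-UAS reporter transcription. Fluorescent reporter mRNA quantified by capillary electrophoresis 24 hours after dosing; endpoint fitted as signal gain against DMSO.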

[15] = target: Oxysterols receptor LXR-beta (Homo sapiens) (UniProt P55055); assay: ATG_LXRb_TRANS: Attagene TRANS-FACTORIAL HepG2 Assay for human Liver X Receptor beta (LXRb) (AID 2282981); settings: HepG2 Attagene TRANS GAL4-LXRb reporter, mRNA
In short: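 Gain-of-signal mRNA reporter endpoint, DMSO as negative control. Transiently transfected HepG2 cells carrying the NR-Gal4 chimera and GAL4-UAS reporter units were treated 24 h; transcripts quantified by RT-PCR and capillary electrophoresis fluorescence.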

[16] = ATG_M_06_TRANS: Attagene TRANS-FACTORIAL HepG2 Assay for M06 Transcription Factor (Internal Marker) (AID 2282983); settings: HepG2 Attagene TRANS M06 internal marker reporter
In short: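 Internal-marker background readout from a multiplexed TRANS reporter system in HepG2; 24 h dosing; mRNA induction quantified by RT-PCR plus capillary electrophoresis fluorescence; DMSO as negative control and baseline.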

[17] = ATG_M_32_TRANS: Attagene TRANS-FACTORIAL HepG2 Assay for M32 Transcription Factor (Internal Marker) (AID 2282984); settings: HepG2 Attagene TRANS M32 internal marker reporter
In short: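 Capillary electrophoresis of 6-FAM-labelled reporter fragments gives the signal; data fitted for gain over DMSO negative control. Source: HepG2 cells bearing transient multiple reporter transcription units, 24 h exposure.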

[18] = target: Nuclear receptor subfamily 4 group A member 2 (Homo sapiens) (UniProt P43354); assay: ATG_NURR1_TRANS: Attagene TRANS-FACTORIAL HepG2 Assay for human Nuclear Receptor Related Protein 1 (NURR1) (AID 2282985); settings: HepG2 Attagene TRANS reporter, mRNA readout
Sequence of Nuclear receptor subfamily 4 group A member 2 (Homo sapiens) (P43354 whole entry, looked up): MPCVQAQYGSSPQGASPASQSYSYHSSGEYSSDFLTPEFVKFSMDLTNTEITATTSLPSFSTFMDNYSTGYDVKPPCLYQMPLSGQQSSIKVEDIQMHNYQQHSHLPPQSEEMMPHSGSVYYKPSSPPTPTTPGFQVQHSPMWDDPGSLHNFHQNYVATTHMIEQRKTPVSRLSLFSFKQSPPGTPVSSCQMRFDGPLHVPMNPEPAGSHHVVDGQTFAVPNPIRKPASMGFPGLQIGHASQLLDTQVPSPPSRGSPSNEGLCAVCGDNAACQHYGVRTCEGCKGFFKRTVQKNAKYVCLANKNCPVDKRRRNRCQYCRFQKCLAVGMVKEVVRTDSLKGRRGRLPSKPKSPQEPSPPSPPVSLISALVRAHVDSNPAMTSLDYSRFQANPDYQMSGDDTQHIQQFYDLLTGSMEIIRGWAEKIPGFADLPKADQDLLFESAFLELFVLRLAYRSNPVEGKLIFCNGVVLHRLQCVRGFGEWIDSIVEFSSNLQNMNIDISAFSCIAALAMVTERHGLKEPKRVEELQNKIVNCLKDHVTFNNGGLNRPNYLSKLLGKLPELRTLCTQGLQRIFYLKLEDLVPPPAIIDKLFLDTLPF
In short: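 HepG2 / transient MRTU transfection / 24 h compound exposure / RT-PCR + CE fluorescence of reporter mRNA / gain-of-signal vs DMSO.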

| SMILES | outcome [1] | outcome [2] | outcome [3] | outcome [4] | outcome [5] | outcome [6] | outcome [7] | outcome [8] | outcome [9] | outcome [10] | outcome [11] | outcome [12] | outcome [13] | outcome [14] | outcome [15] | outcome [16] | outcome [17] | AC50 [4] | outcome [18] |
| --- | --- | --- | --- | --- | --- | --- | --- | --- | --- | --- | --- | --- | --- | --- | --- | --- | --- | --- | --- |
| CCCCCC(=O)OCC | inactive | inactive | inactive | inactive | inactive | inactive | inactive | inactive | inactive |  |  |  |  |  |  |  |  |  |  |
| CC(C)(CO)COC(=O)C(C)(C)CO | inactive | inactive | inactive | inactive | inactive | inactive | inactive |  | inactive | inactive | inactive | inactive | inactive |  |  |  |  |  |  |
| CCOC(=O)C1=NOC(c2ccccc2)(c2ccccc2)C1 | inactive | inactive | inactive | inactive |  |  |  | inactive |  |  |  |  | inactive | inactive | inactive | inactive | inactive |  |  |
| Cc1cccc(C(C)(C)C)c1O | inactive | inactive | inactive |  | inactive |  |  |  | inactive |  | inactive | inactive |  | inactive |  | inactive | inactive | 19.9 µM (active) | inactive |
